D2 PAM-1 = positive allosteric modulators of human D2 dopamine receptor | P14416 | DiscoveRx D2 beta-arrestin cells, luminescence, 90 min; 100% = 57 uM dopamine signal | potentiation, % (no concentration beside the values) | hit rate 0.23% among 360,000; in the data active means potentiation above about 50%
Target sequence (P14416 whole entry, looked up): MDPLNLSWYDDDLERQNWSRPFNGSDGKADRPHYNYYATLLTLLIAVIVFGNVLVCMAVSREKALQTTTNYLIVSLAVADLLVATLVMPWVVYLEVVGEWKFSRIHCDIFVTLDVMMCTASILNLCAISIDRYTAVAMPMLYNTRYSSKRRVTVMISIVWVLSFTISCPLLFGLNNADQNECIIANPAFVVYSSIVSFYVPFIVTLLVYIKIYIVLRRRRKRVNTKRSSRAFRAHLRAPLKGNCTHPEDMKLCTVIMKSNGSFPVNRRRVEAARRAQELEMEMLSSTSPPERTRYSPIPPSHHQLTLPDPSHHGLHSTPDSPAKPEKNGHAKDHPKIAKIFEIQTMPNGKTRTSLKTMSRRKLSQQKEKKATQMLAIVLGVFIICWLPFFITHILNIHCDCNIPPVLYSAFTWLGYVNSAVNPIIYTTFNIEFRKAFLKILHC
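PathHunter D2 cells, attached overnight at 37 deg C, received compound in DMSO plus dopamine at EC20 (50 nM final) for 90 min at 37 deg C. Beta-arrestin recruitment was read as luminescence after 1 h with detection reagent at ambient temperature.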
D2 ag-1 = D2 dopamine receptor (human) agonism. AID 485358. activation, % at 2 µM. HEK293 T-REx D2 cells, calcium flux agonist mode. hit rate 0.53% among 340,000. P14416;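 active means activation over 3 SD above normal in the single-dose calcium agonist read, cut at about 30% in these data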
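HEK293 Trex D2 cells, tetracycline-induced, o/n 30 C 5% CO2; no-wash Ca dye, RT 30–90 min; 10-cycle baseline, 23 nl cpd added, kinetic Ca read 180 s; agonist hits = positive Ca response.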
D2 PAM-2 = positively modulates the human D2 dopamine receptor allosterically | potentiation, % at 10 µM | AID 485347 | hit rate 0.34% among 340,000 | HEK293 T-REx D2, calcium flux, EC20 dopamine potentiation | P14416;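 active means potentiation over 3 SD above the plate norm, cut at about 30% in these data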
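Cells plated with tetracycline inducer and held overnight at 30 C; calcium dye loaded 30–90 min at room temperature; baseline taken, compound added and read 180 s; EC20 dopamine then added and read 180 s.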
D2 antagonist = antagonists of human D2 dopamine receptor. hit rate 2% among 340,000. inhibition, % at 10 µM. P14416. HEK293 TREx D2 cells, calcium flux, dopamine EC80. AID 485344; in the data active means inhibition above about 30%; inactive means below that, where a call was filed
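Compounds are added to dye-loaded, induced HEK293 T-REx cells coupled to calcium release via D2; after a 3 min kinetic read an EC80 dopamine stimulus is given and fluorescence is recorded for 3 more min.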
D2 ag-2 = agonists of human D2 dopamine receptor (beta-arrestin). P14416. DiscoveRx PathHunter D2 beta-arrestin, luminescence, 90 min; 100% = 57 uM dopamine signal. activation, % (test concentration not listed). hit rate 0.084% among 360,000. AID 624465; in the data active means activation above about 40%
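Agonist mode: compounds alone added to overnight-plated D2 PathHunter cells for 90 min at 37 C, with 57 uM final dopamine (EC100) defining full response. Beta-arrestin recruitment detected by chemiluminescent reagent, read after 1 h at ambient temperature.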
Each line names hits and unclear results; the compound was inactive in the other large screens. Only some compounds are listed: those with a hit (about 2.4% of all), similar ones and a draw of the others.

CCCCc1ccc(NC(=O)CSc2nc(=O)[nH]c3c2CCCC3)cc1	none (no result: D2 PAM-1, D2 ag-1, D2 antagonist, D2 ag-2)
O=C(COC(=O)c1ccc([N+](=O)[O-])o1)NC1CCCC1	none (no result: D2 ag-1, D2 PAM-2, D2 antagonist)
CCOC(=O)C1=C(CNCCc2ccc(Cl)cc2)NC(=O)NC1c1ccc2c(c1)OCO2 (stereo not drawn)	D2 PAM-2 31
O=C(NC1CCCCC1)N1CCc2ccccc2C1	none
Cc1cc2nc3s/c(=C/c4ccc(-c5ccccc5C(=O)O)o4)c(=O)n3c2cc1C	D2 ag-1 70, D2 antagonist 34
CCCCN(C(=O)CCC(=O)Nc1cc(C)on1)C(C(=O)NC(C)(C)C)c1ccccc1Cl (stereo not drawn)	none (no result: D2 PAM-2)
COC(=O)c1cc(OC)c(OC)cc1NC(=O)c1ccc2c(c1)CCN2S(C)(=O)=O	none (no result: D2 PAM-1, D2 antagonist, D2 ag-2)
Cc1nn(C)c(C(=O)NNC(=S)NCc2ccco2)c1Cl	D2 PAM-2 33.6
COc1ccc2c(Sc3ccc(C)cc3)c(C(=O)NCc3ccc(F)cc3)[nH]c2c1	none (no result: D2 PAM-1, D2 antagonist, D2 ag-2)
CC(=O)c1cccc(CN2CCN(CCc3ccccc3)C(CCO)C2)c1 (stereo not drawn)	D2 antagonist 34.3
COc1ccc(N(C(=O)C(C)C)S(=O)(=O)c2ccc3ccccc3c2)cc1	none
Cc1ccc(C(=O)CN(C(=O)c2ccc(Cl)cc2)N2C(=O)CCC2=O)cc1	D2 antagonist 30.5
Cc1oc2ccc(O)cc2c1C(=O)c1ccc(Cl)cc1	none
COc1ccccc1C(=O)Oc1cc(N)n(S(=O)(=O)c2ccc(C)cc2)n1	none
CCCS(=O)(=O)c1nc(S(=O)(=O)c2ccc(C)cc2)c(N2CCN(CC)CC2)s1	D2 antagonist 67
O=C(C[n+]1ccccc1)Nc1cc(C(F)(F)F)ccc1Cl	none
COc1ccc(-c2nc(CS(=O)CC(=O)NCCCN3CCOCC3)c(C)o2)cc1OC (stereo not drawn)	none
CCN(CC)C(=O)CSc1nc2nc(C)cc(C)c2c(=O)[nH]1	none
CCc1nc2ccc(C(=O)NCCOc3ccc(OC)cc3)cn2c1N(CC)Cc1ccc(OC)c(OC)c1	none (no result: D2 ag-1, D2 PAM-2, D2 antagonist)
CCCCN(C)C(=O)c1cccc(OC2CCN(CC(C)(C)C)CC2)c1	D2 antagonist 67
O=C(CN1CCN(c2ccccc2F)CC1)c1c[nH]c2ccc(F)cc12	D2 antagonist 35
Cc1cc(NS(=O)(=O)c2ccccc2)cc(Cl)c1O	D2 PAM-1 88.1, D2 ag-2 inconclusive
COc1ccccc1N1CCN(CCCCNC(=O)c2ccc3ccccc3c2)CC1	D2 antagonist 75.4 (no result: D2 PAM-1, D2 ag-1, D2 PAM-2, D2 ag-2)
Cc1ccc(NC(=O)C2CCN(S(=O)(=O)c3ccc4c(c3)NC(=O)C(C)S4)CC2)cc1C (stereo not drawn)	D2 antagonist 58
COc1ccc(C(=O)NCc2cnn(C)c2)cc1OC1CCN(C(C)C)CC1	none
COC(=O)Cn1c(CN2CCN(c3ccc(F)cc3)CC2)nc2c1c(=O)n(C)c(=O)n2C	D2 antagonist 30
Cc1cccc(CSc2cn(CC(=O)N3CCOCC3)c3ccccc23)c1	D2 antagonist 35
Cc1ccc(NC(=O)C2OCCc3ccccc32)cc1C (stereo not drawn)	D2 antagonist 41.5
Cc1nn(Cc2ccccc2)c(C)c1NC(=O)c1ccc([N+](=O)[O-])cc1[N+](=O)[O-]	D2 PAM-1 88, D2 ag-2 inconclusive
Cc1ccc(N2CCN(CC3CC=CCC3)CC2)cc1 (stereo not drawn)	D2 antagonist 36
CCOc1ccccc1NC(=O)C1COc2ccccc2O1 (stereo not drawn)	none
O=C(NCc1ccc2c(c1)OCO2)c1ccc2c(c1)N(Cc1ccccc1F)C(=O)c1ccccc1S2=O (stereo not drawn)	none (no result: D2 PAM-1, D2 ag-1, D2 antagonist, D2 ag-2)
CCOC(=O)C(Cc1cc(C(C)=O)ccc1OCC)C(=O)OCC	none
Cc1ccc2nc(SCC(=O)Nc3cccc(Cl)c3)nc(=O)n2c1	none
CCCCN1CC(COCc2ccccc2)Oc2cccc(Oc3cc(C)c(C)c(C)c3)c2S1(=O)=O (stereo not drawn)	none (no result: D2 ag-1, D2 PAM-2, D2 antagonist)
O=C(c1ccc(N2CCOCC2)c([N+](=O)[O-])c1)N1CCN(c2ccccc2)CC1	none (no result: D2 ag-1, D2 PAM-2, D2 antagonist)
CCC1CCCCN1CCCNC(=O)CSc1nc2nc(C)c(Cc3ccccc3Cl)c(C)n2n1 (stereo not drawn)	D2 PAM-2 30.9
COc1ccc(CN2CCN(Cc3cccc(Oc4ccccc4)c3)CC2)c(OC)c1OC	D2 antagonist 34
COc1ccc(S(=O)(=O)Nc2cccc(N(C)S(C)(=O)=O)c2)cc1Br	none
Cc1ccc(S(=O)(=O)CC(=O)c2ccc(C)c([N+](=O)[O-])c2)cc1	D2 antagonist 78.8
COc1ccc(Cl)cc1N(C(=O)c1ccco1)C(C(=O)NC1CCCC1)c1ccncc1 (stereo not drawn)	D2 antagonist 39
COCCn1c(SCC(=O)c2c(N)n(C3CC3)c(=O)[nH]c2=O)nnc1-c1ccc(Cl)cc1	D2 ag-2 40
CCS(=O)(=O)Nc1cccc(C2=NN(S(=O)(=O)c3ccc(F)cc3)C(c3cccs3)C2)c1 (stereo not drawn)	none
O=C(c1ccc(S(=O)(=O)Nc2ccccc2F)cc1)N1CCCC1	D2 antagonist 50.6
CCCn1c(N)c(C(=O)CSc2nnc(-c3cccs3)n2C2CC2)c(=O)[nH]c1=O	D2 ag-2 48 (no result: D2 ag-1, D2 PAM-2, D2 antagonist)
CCc1cc(=O)oc2cc(C)cc(OCC(=O)NC(Cc3c[nH]c4ccc(O)cc34)C(=O)O)c12 (stereo not drawn)	D2 antagonist 48.3
Cc1ccc(NC(=O)[C@@H]2CCCN2S(=O)(=O)c2ccccc2F)cc1	none
Cc1ccc2c(c1)N(Cc1cccc(C#N)c1)C=NS2(=O)=O	none
CC1(C)CC(NCCN2CCN(C3=CC(=C(C#N)C#N)CC(C)(C)C3)CC2)=CC(=C(C#N)C#N)C1	none
COc1cc(OC)nc(-n2ncc(Br)c(Br)c2=O)n1	none
Cc1ccc(C)c(N2CCN(CCCc3ccccc3)CC2)c1	D2 antagonist 51
CC1(C(=O)NC2CCN(Cc3ccccc3)CC2)CCN1Cc1ccc(OC(F)(F)F)cc1 (stereo not drawn)	none (no result: D2 ag-1, D2 PAM-2, D2 antagonist)
O=C(/C=C/[C@H]1O[C@@H](n2cnc3c(NC(=O)c4ccccc4)ncnc32)[C@H](O)[C@@H]1O)NCc1cccs1	none (no result: D2 ag-1, D2 PAM-2, D2 antagonist)
CCOC(=O)CSc1nnc(Cc2ccccc2)n1-c1cccc(Cl)c1	D2 PAM-2 31.9
CCCCCCCCC(=O)N/N=C(\C)c1ccc(O)cc1O	D2 antagonist 49.0
COc1ccc(C(=O)NC2CC3CCCC(C2)N3Cc2ccccc2)cc1OC (stereo not drawn)	D2 antagonist 82
COc1ccc(CNC(=O)C2CCC(CNS(=O)(=O)c3cccc4nsnc34)CC2)cc1 (stereo not drawn)	none
O=C(NCCCN1CCOCC1)C1CCN(S(=O)(=O)c2cccc(C(F)(F)F)c2)CC1	none
C[N+](C)(C)CCOC(=O)CCC(=O)OCC[N+](C)(C)C	none (no result: D2 ag-1, D2 PAM-2, D2 antagonist)
COc1cc(C(=O)N(Cc2cccnc2)Cc2cc3cc4c(cc3[nH]c2=O)OCCO4)cc(OC)c1OC	D2 antagonist 37
OCCC1CN(C2CSCCSC2)CCN1Cc1ccccc1 (stereo not drawn)	none
COc1ccc(S(=O)(=O)N2CCCCCC2)cc1NC(=O)Cc1n[nH]c(=O)c2ccccc12	none
